Assays:
[1] = molecular target: Platelet-derived growth factor receptor beta (Homo sapiens) (UniProt P09619); conditions: at 1 µM;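 further: each value is a mean percent inhibition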
[2] = molecular target: Tyrosine-protein kinase FRK (Homo sapiens) (UniProt P42685); conditions: at 0.1 µM
[3] = molecular target: Tyrosine-protein kinase FRK (Homo sapiens) (UniProt P42685); conditions: at 1 µM
[4] = molecular target: Protein-tyrosine kinase 2-beta (Homo sapiens) (UniProt Q14289); conditions: at 0.1 µM
[5] = molecular target: Protein-tyrosine kinase 2-beta (Homo sapiens) (UniProt Q14289); conditions: at 1 µM
[6] = molecular target: Proto-oncogene tyrosine-protein kinase receptor Ret (Homo sapiens) (UniProt P07949); conditions: at 0.1 µM
Sequence of Proto-oncogene tyrosine-protein kinase receptor Ret (Homo sapiens) (P07949 whole entry): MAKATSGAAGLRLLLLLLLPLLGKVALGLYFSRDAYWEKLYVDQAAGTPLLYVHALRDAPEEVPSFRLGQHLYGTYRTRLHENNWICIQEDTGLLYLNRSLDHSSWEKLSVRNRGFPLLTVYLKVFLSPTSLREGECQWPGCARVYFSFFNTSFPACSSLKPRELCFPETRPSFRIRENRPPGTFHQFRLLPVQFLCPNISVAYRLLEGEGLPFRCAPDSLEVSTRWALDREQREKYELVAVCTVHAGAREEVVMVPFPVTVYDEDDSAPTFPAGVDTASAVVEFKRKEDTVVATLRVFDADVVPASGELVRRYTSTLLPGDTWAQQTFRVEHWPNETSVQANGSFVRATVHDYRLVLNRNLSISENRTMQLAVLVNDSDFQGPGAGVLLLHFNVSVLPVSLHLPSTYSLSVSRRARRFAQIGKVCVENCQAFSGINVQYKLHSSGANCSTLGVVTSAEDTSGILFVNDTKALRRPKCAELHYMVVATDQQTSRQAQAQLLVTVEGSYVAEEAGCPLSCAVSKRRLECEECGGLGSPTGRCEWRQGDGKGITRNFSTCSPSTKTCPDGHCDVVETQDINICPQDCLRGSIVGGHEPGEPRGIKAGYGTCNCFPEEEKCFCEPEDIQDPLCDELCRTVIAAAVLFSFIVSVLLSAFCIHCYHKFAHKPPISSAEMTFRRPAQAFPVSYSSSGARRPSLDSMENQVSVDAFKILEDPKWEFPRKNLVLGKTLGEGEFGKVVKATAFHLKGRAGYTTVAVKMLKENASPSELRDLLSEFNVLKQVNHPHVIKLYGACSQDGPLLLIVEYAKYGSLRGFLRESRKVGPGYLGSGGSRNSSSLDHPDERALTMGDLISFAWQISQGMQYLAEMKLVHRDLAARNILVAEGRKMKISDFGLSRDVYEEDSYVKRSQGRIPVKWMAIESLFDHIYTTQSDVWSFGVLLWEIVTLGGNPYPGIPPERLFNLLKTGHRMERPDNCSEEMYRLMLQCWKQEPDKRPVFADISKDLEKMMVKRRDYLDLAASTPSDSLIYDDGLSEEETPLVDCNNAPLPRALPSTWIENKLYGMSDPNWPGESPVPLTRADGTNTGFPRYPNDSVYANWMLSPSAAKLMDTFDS

[7] = molecular target: Proto-oncogene tyrosine-protein kinase receptor Ret (Homo sapiens) (UniProt P07949); conditions: at 1 µM
[8] = tested on: Proto-oncogene tyrosine-protein kinase receptor Ret (Homo sapiens), P07949 [V804L]; conditions: at 0.1 µM
Sequence of Proto-oncogene tyrosine-protein kinase receptor Ret (Homo sapiens), P07949 [V804L] (P07949 whole entry V804L): as the sequence (P07949 whole entry) above, with V804L counted along it

[9] = tested on: Proto-oncogene tyrosine-protein kinase receptor Ret (Homo sapiens), P07949 [V804L]; conditions: at 1 µM
[10] = tested on: Proto-oncogene tyrosine-protein kinase receptor Ret (Homo sapiens), P07949 [Y791F]; conditions: at 0.1 µM
Sequence of Proto-oncogene tyrosine-protein kinase receptor Ret (Homo sapiens), P07949 [Y791F] (P07949 whole entry Y791F): as the sequence (P07949 whole entry) above, with Y791F counted along it

[11] = tested on: Proto-oncogene tyrosine-protein kinase receptor Ret (Homo sapiens), P07949 [Y791F]; conditions: at 1 µM
[12] = molecular target: Macrophage-stimulating protein receptor (Homo sapiens) (UniProt Q04912); conditions: at 0.1 µM
Sequence of Macrophage-stimulating protein receptor (Homo sapiens) (Q04912 25-304 limits assumed): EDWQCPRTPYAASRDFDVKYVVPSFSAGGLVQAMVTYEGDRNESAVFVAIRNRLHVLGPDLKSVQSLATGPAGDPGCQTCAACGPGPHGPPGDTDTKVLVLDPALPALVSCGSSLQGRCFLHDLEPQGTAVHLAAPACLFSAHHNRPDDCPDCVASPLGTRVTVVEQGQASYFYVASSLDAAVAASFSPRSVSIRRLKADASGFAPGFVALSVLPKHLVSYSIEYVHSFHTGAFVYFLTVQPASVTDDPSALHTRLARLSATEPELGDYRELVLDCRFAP
Sequence of Macrophage-stimulating protein receptor (Homo sapiens) (Q04912 310-1400 limits assumed): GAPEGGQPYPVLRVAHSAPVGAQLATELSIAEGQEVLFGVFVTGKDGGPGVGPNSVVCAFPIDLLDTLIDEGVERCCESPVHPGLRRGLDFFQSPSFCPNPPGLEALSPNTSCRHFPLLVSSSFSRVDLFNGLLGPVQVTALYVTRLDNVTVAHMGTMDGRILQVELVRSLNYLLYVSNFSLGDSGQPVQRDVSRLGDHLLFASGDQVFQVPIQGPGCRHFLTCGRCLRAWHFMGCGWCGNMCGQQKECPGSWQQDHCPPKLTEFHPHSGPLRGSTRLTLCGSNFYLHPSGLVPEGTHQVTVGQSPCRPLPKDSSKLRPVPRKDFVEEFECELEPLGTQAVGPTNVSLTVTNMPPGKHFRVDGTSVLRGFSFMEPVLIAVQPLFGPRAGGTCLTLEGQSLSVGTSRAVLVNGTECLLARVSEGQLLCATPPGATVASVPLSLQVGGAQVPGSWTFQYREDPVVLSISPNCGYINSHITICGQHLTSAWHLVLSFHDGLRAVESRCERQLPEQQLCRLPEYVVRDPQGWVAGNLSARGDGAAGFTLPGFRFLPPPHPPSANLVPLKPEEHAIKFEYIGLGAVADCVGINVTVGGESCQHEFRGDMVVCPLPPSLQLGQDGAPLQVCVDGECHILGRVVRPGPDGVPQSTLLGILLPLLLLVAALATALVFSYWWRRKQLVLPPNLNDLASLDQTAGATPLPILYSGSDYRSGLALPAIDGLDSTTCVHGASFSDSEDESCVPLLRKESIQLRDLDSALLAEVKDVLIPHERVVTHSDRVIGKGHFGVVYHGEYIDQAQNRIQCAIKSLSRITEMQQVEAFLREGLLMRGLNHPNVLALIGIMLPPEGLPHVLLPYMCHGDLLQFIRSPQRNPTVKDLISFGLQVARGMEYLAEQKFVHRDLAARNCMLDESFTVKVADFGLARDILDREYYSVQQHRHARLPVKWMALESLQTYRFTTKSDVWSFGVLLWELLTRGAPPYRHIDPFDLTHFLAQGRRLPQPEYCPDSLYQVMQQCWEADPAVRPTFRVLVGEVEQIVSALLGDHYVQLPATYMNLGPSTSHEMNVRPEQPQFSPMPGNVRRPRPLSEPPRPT

[13] = molecular target: Macrophage-stimulating protein receptor (Homo sapiens) (UniProt Q04912); conditions: at 1 µM
[14] = molecular target: Proto-oncogene tyrosine-protein kinase ROS (Homo sapiens) (UniProt P08922); conditions: at 0.1 µM
[15] = molecular target: Proto-oncogene tyrosine-protein kinase ROS (Homo sapiens) (UniProt P08922); conditions: at 1 µM
[16] = molecular target: Proto-oncogene tyrosine-protein kinase Src (Homo sapiens) (UniProt P12931); conditions: at 0.1 µM
Sequence of Proto-oncogene tyrosine-protein kinase Src (Homo sapiens) (P12931 2-536 limits assumed): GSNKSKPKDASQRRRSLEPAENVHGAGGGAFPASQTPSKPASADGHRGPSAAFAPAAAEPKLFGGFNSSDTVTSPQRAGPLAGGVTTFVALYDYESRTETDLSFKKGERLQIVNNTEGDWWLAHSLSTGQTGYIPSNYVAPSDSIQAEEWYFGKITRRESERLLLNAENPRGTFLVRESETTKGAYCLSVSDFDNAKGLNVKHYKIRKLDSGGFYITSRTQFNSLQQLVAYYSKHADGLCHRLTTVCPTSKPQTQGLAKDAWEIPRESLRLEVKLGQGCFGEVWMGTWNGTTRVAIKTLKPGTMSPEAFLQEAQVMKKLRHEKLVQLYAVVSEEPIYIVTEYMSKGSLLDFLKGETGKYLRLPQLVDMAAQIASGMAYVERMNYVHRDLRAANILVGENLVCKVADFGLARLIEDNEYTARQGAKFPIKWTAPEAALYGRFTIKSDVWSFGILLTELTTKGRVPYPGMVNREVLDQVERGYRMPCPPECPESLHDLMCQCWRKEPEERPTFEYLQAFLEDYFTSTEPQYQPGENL

[17] = molecular target: Proto-oncogene tyrosine-protein kinase Src (Homo sapiens) (UniProt P12931); conditions: at 1 µM
[18] = molecular target: Tyrosine-protein kinase Srms (Homo sapiens) (UniProt Q9H3Y6); conditions: at 0.1 µM
[19] = molecular target: Tyrosine-protein kinase Srms (Homo sapiens) (UniProt Q9H3Y6); conditions: at 1 µM
[20] = molecular target: Tyrosine-protein kinase SYK (Homo sapiens) (UniProt P43405); conditions: at 0.1 µM;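 further: reported percentages are mean inhibition values for SYK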

Sequence of Tyrosine-protein kinase FRK (Homo sapiens) (P42685 whole entry): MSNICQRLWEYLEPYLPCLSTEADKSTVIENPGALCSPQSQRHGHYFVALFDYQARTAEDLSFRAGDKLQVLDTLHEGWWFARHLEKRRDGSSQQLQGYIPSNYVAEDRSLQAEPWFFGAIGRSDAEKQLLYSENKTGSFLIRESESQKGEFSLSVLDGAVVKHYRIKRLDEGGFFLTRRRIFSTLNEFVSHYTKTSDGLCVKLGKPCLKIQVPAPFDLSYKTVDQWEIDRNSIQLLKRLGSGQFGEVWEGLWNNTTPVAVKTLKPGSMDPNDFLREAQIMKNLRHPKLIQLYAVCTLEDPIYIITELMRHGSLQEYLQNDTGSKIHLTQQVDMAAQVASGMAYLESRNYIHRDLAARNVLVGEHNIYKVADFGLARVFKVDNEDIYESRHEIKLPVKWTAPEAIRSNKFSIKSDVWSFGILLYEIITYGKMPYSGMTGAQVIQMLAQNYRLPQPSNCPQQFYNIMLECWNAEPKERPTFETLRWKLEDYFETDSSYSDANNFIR
Sequence of Platelet-derived growth factor receptor beta (Homo sapiens) (P09619 whole entry): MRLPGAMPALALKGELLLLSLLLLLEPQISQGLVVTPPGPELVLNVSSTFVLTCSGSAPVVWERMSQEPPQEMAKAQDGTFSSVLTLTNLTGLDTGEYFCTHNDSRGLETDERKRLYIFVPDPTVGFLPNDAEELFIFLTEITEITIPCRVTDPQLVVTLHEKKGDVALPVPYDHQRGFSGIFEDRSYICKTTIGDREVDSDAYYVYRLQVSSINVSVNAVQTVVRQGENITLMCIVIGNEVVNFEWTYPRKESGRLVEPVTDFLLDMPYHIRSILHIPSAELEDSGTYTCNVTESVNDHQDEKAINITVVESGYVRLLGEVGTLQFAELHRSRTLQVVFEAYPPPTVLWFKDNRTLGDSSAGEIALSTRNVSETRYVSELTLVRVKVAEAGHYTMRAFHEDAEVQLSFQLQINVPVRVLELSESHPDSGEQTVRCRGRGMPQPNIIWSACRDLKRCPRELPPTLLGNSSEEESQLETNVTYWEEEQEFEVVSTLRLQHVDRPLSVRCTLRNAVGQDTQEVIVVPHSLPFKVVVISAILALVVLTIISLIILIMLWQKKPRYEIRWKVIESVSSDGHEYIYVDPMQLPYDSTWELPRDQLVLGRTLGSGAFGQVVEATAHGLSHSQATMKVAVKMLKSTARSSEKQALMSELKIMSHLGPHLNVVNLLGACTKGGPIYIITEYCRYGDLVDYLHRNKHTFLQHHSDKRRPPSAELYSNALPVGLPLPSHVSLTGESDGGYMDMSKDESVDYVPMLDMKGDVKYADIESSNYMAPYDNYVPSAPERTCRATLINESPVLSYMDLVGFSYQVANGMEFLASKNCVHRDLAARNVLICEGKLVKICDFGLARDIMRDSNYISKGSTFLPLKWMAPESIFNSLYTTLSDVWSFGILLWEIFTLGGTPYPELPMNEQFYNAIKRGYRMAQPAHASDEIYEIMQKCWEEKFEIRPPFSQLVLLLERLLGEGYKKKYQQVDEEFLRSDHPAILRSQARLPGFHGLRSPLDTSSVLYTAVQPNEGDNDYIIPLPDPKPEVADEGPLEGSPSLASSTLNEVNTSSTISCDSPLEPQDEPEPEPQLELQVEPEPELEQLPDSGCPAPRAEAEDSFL

Row | Structure (SMILES) | inhibition [1] [%] | inhibition [2] [%] | inhibition [3] [%] | inhibition [4] [%] | inhibition [5] [%] | inhibition [6] [%] | inhibition [7] [%] | inhibition [8] [%] | inhibition [9] [%] | inhibition [10] [%] | inhibition [11] [%] | inhibition [12] [%] | inhibition [13] [%] | inhibition [14] [%] | inhibition [15] [%] | inhibition [16] [%] | inhibition [17] [%] | inhibition [18] [%] | inhibition [19] [%] | inhibition [20] [%]
1 | CS(=O)(=O)CCNCc1ccc(-c2ccc3ncnc(Nc4ccc(OCc5ccccc5)c(C(F)(F)F)c4)c3c2)o1 | 2 | 3.35 | 2.29 | 8.29 | 7.02 | 5.03 | 2.3 | 3.65 | 4.42 | 6.07 | 6.81 | -2.49 | -4.8 | 3.04 | 6.52 | 6.38 | 7.74 | -2.3 | -1.62 | -2.88
2 | N#Cc1c(NC(=O)c2ccc(F)cc2)sc2c1CCCC2 | 5.64 | 0.6 | 1.01 | 1 | 1.23 | 0.59 | -0.03 | 1.83 | 2.29 | 1.07 | 7.62 | 1.04 | 2.12 | 0.38 | 4.13 | 4.79 | 1.56 | -1.11 | -0.62 | -2.1
3 | CCN(CC)S(=O)(=O)c1ccc(OC)c(Nc2ncc(-c3ccccc3)o2)c1 | 63.8 | 1.39 | 9.88 | -0.93 | 16.5 | 9.2 | 36.2 | 3.84 | 21.3 | 5.14 | 35.7 | 4 | -1.9 | 1.91 | 19 | 9.87 | 56.4 | 1.97 | 3.53 | 0.84
4 | Nc1nc(-c2cccc(Cl)c2)c(-c2ccc3ncccc3n2)s1 | 15 | 3.21 | 3.32 | 10.4 | 14.5 | 4.79 | 5.99 | 8.87 | 14.1 | 3.93 | 15.2 | 4.75 | 10.5 | 6.74 | 11.4 | 4.18 | 13.6 | -1.79 | -1.08 | -2.15
5 | CNC(=O)c1cccc(C#Cc2cncnc2Nc2ccc(OCc3cccc(F)c3)c(Cl)c2)c1 | 14.1 | -0.32 | -0.09 | -0.72 | 5.17 | 1.18 | 11.6 | 2.44 | 12.6 | 0.02 | 20.7 | 0.58 | 0.88 | -2.5 | 1.03 | -0.84 | 5.22 | 0.46 | 1.17 | -6.37
6 | COc1ccc2[nH]c3c4[nH]c5ccc(OC)cc5c4c4c(c3c2c1)C(=O)NC4=O | 85.1 | -0.26 | 0.68 | 29.5 | 80.6 | 40.5 | 77.3 | 71 | 82.1 | 44.8 | 67.3 | 6.28 | 16.9 | 55.8 | 79.1 | -1.01 | 20.4 | 3.34 | 15.6 | -7.81
7 | COc1ccc(-c2cc(-c3c[nH]nc3-c3ccccn3)ccn2)cc1 | 31.9 | 3.08 | 2.92 | 7.68 | 13.9 | 5.33 | 5.9 | 4.29 | 5.73 | 6.24 | 17.4 | 2.4 | 21.3 | 3.05 | 8.62 | 0.76 | 11.1 | -2.06 | 0.71 | -6.85
8 | COc1ccc(-c2oc3ncnc(N)c3c2-c2ccc(NC(=O)Nc3cc(C(F)(F)F)ccc3F)cc2)cc1 | 80.4 | 11.5 | 65 | 18.8 | 91 | 89 | 93.6 | 69.5 | 87.8 | 74.4 | 94.7 | 4.83 | 21.8 | 32.7 | 81.2 | 43.1 | 91.1 | 1.78 | 8.83 | -0.9
9 | NS(=O)(=O)c1ccc(N/N=C2\C(=O)Nc3ccc4ncccc4c32)cc1 | 82.8 | 0.32 | 4.11 | 6.43 | 43.2 | 37.3 | 78.9 | 57.7 | 82.7 | 45.3 | 77.7 | 2.25 | 13.3 | 8.1 | 35.3 | 19.3 | 71.1 | -0.11 | 3.96 | -9.38
10 | CCn1cc(-c2ccnc3[nH]ccc23)c(-c2cccc(NC(=O)Nc3ccc(OCc4ccccc4)cc3)c2)n1 | 3.09 | 1.32 | 1.39 | 3.44 | 3.88 | 0.08 | 0.88 | 0.99 | 0.01 | 2.29 | 11.9 | -0.2 | 23.8 | 1.33 | 0.45 | 1.17 | 6.43 | -1.11 | -1.61 | -1.9
11 | CNC(=O)c1cc(-c2ccc(F)cc2)cc(-c2ccc(S(=O)(=O)N3CCCC3)cc2)c1N | 6.26 | 2.42 | 2.21 | 2.65 | 7.64 | 2.88 | 2.96 | 2.49 | 5.41 | 3.21 | 2.82 | 1.89 | 4.58 | 4.64 | 6.55 | 5.46 | 6.17 | 2.11 | -2.91 | -0.29
12 | O=S(=O)(CCNCc1ccc(-c2ccc3ncnc(Nc4ccc(OCc5cccc(F)c5)c(Cl)c4)c3c2)o1)c1ccccc1 | 12.2 | 4.29 | 3.5 | 5.1 | 12.9 | 6.34 | 3.04 | 7.31 | 9.24 | 10.8 | 15.4 | 1.71 | 2.9 | 4.44 | 6.24 | 9.13 | 8.52 | -1.84 | -3.16 | -4.56
13 | COc1cc(/C=N/Nc2ncnc3[nH]ncc23)ccc1O | 67 | 2.72 | 3.55 | 11.4 | 29.7 | 59 | 83.4 | 17.8 | 68.6 | 56.7 | 80.9 | -1.46 | 17 | 5.97 | 27 | 27.9 | 83.2 | -0.95 | 6.55 | -7.54
14 | COc1cc2c(cc1Nc1nc(Nc3ccsc3C(N)=O)c3cc[nH]c3n1)N(C(=O)CN(C)C)CCC2(C)C | 62.7 | 2.92 | 8.45 | 88.3 | 96.7 | 8.13 | 14.1 | 12.9 | 38.1 | 8.97 | 18.7 | -4.25 | 28.9 | 79.7 | 83.1 | 0.33 | 11.7 | -1.82 | -3.22 | -6.01

Source: ChEMBL document CHEMBL1961873, “Compounds: GSK PKIS; Assays: Nanosyn kinase panel” (2012)
